{"source": "PubChem BioAssay (Tox21)", "note": "Active and inactive are the calls of the source. Calls come from the whole dose curve; as a rule, active = well fitted curve in the direction sought with a large enough effect in the repeat runs; inconclusive = weak or mixed curves; inactive = flat fitted curve, though single readings scatter. % is set by controls: 0 for no effect and ±100 for the full control effect.", "data": [{"assay": "qHTS assay to test for compound auto fluorescence at 535 nm (green) in HepG2 cell free culture (AID 720686)", "conditions": "Cell-free medium, green autofluorescence 485/535 nm; series mostly up to 91.3 µM; fluorescence, % of fluorescein control: at the top concentration", "description": "U.S. Tox21 Program National Center for Advancing Translational Sciences [NCATS] NIH Chemical Genomics Center [NCGC] U.S. Environmental Protection Agency [EPA] National Institutes of Environmental Health Sciences [NIEHS] National Toxicology Program [NTP] U.S. Food and Drug Administration [FDA] Tox21 Assay Overview: Compound auto fluorescence often interferes with screening of the compound library against various biological targets and signaling pathways. Some of these compounds may have fluorophoric properties. Such properties may interfere with the assay outputs resulting in false positives and/or negatives. To decrease such complications and ensure the compound activities are relevant in terms of biological response, the Tox21 10K compound library was screened for auto fluorescence. From the fluorophores used as reporter signals in our screening assays, the auto fluorescence equivalencies of compounds against three fluorophores have been evaluated: Triamterene, Fluorescein and Rose Bengal sodium for blue, green and red fluorescence, respectively. The fluorescence intensities were measured using Excitation/Emission wavelengths at 405/460nm, 485/535nm and 540/590nm for blue, green and red labels, respectively. This assay includes the green fluorescence data.\nTox21 Assay Protocol Summary: 5 uL of culture medium (MEM containing 10% FBS) per well was dispensed into black wall/clear bottom 1536-well plates using a Multidrop Combi Dispenser (ThermoFisher Scientific, Waltham, MA). After 23 nL compound or DMSO vehicle was transferred into assay plate by a pintool work station (Kalypsys, San Diego, CA), fluorescence intensities in the assay plates were measured by an Envision (PerkinElmer, Shelton, CT) plate reader using three labels for measuring blue, green and red fluorescence at […] 460, 535 and 590nm respectively.", "values": [{"smiles": "NNC(=O)OCc1ccccc1", "fluorescence, % of fluorescein control": "-0.0171% (inactive)"}, {"smiles": "COc1ccc(Cl)cc1C", "fluorescence, % of fluorescein control": "-0.0079% [at 95.7 µM] (inactive)"}, {"smiles": "N#CC1(N)CCCCC1", "fluorescence, % of fluorescein control": "-0.039% [at 95.7 µM] (inactive)"}, {"smiles": "CC(C)(C)c1ccc(N)cc1", "fluorescence, % of fluorescein control": "-0.101% (inactive)"}, {"smiles": "O=C(O)Cc1c(Cl)ccc(Cl)c1Cl", "fluorescence, % of fluorescein control": "-0.0574% (inactive)"}, {"smiles": "C=CC(=O)CC", "fluorescence, % of fluorescein control": "-0.0148% [at 95.7 µM] (inactive)"}, {"smiles": "O=C(OOC(=O)c1ccccc1)c1ccccc1", "fluorescence, % of fluorescein control": "0.0991% [at 46 µM] (inactive)"}, {"smiles": "C=COCCCCO", "fluorescence, % of fluorescein control": "-0.0876% (inactive)"}, {"smiles": "CCCCCCC(O)CO", "note": "(stereo not given)", "fluorescence, % of fluorescein control": "0.0067% (inactive)"}, {"smiles": "O=C1c2ccccc2C(=O)N1CO", "fluorescence, % of fluorescein control": "0.0004% [at 95.7 µM] (inactive)"}, {"smiles": "CCCCCC(CC)OC(=O)CCCOc1ccc(Cl)cc1Cl", "note": "(stereo not given)", "fluorescence, % of fluorescein control": "-0.0939% (inactive)"}, {"smiles": "C=CC(=O)OCCOCCOCC", "fluorescence, % of fluorescein control": "0.0541% (inactive)"}, {"smiles": "Cc1ccc2cccnc2c1", "fluorescence, % of fluorescein control": "0.0627% (inactive)"}, {"smiles": "COC(C)(C)CC(C)=O", "fluorescence, % of fluorescein control": "0.149% (inactive)"}, {"smiles": "CC1(C)C(=O)C(C)(C)C1=O", "fluorescence, % of fluorescein control": "0.0168% (inactive)"}, {"smiles": "CCNC(=O)C(C)OC(=O)Nc1ccccc1", "note": "(stereo not given)", "fluorescence, % of fluorescein control": "-0.104% (inactive)"}, {"smiles": "Cc1nnc(C(=O)NC(C)(C)c2nc(C(=O)NCc3ccc(F)cc3)c(O)c(=O)n2C)o1", "fluorescence, % of fluorescein control": "0.0601% [at 46 µM] (inactive)"}, {"smiles": "C=C(C)C(=O)OCCCC", "fluorescence, % of fluorescein control": "-0.0891% [at 95.7 µM] (inactive)"}, {"smiles": "C[C@@H](CN1CC(=O)NC(=O)C1)N1CC(=O)NC(=O)C1", "fluorescence, % of fluorescein control": "0.0197% [at 46 µM] (inactive)"}, {"smiles": "CCCCC(CC)CCC(CC(C)C)OS(=O)(=O)O", "note": "(stereo not given)", "outcome": "inactive"}, {"smiles": "NS(=O)(=O)c1cc2c(cc1C(F)(F)F)NCNS2(=O)=O", "fluorescence, % of fluorescein control": "0.01% [at 18.6 µM] (inactive)"}, {"smiles": "CCC(=O)OCCOc1ccccc1", "fluorescence, % of fluorescein control": "0.0215% (inactive)"}, {"smiles": "CC(=O)Nc1ccc(OCCOCCOc2ccc(NC(C)=O)cc2)cc1", "fluorescence, % of fluorescein control": "0.0223% [at 46 µM] (inactive)"}, {"smiles": "O=S(=O)(O)c1ccc(Cl)cc1", "fluorescence, % of fluorescein control": "-0.158% (inactive)"}, {"smiles": "Cc1ccc(S(=O)(=O)NC(=O)NN2CC3CCCC3C2)cc1", "note": "(stereo not given)", "fluorescence, % of fluorescein control": "-0.0072% [at 18.6 µM] (inactive)"}, {"smiles": "CC[N+](C)(CC)CC", "fluorescence, % of fluorescein control": "-0.0473% (inactive)"}, {"smiles": "CC(C)C(C)C", "fluorescence, % of fluorescein control": "-0.0659% (inactive)"}, {"smiles": "CC(=O)Oc1ccc(C(C)=O)cc1", "fluorescence, % of fluorescein control": "0.0085% [at 95.7 µM] (inactive)"}, {"smiles": "CCCCC(CC)COC(=O)CC#N", "note": "(stereo not given)", "fluorescence, % of fluorescein control": "0.108% (inactive)"}, {"smiles": "C=CC(=O)OCC[N+](C)(C)C", "fluorescence, % of fluorescein control": "0.0223% (inactive)"}, {"smiles": "CC(C)C[P+](C)(CC(C)C)CC(C)C", "fluorescence, % of fluorescein control": "0.0545% (inactive)"}, {"smiles": "CC(=O)c1c(C)cc(C(C)(C)C)cc1C", "fluorescence, % of fluorescein control": "0.0318% (inactive)"}, {"smiles": "CC(C)c1cc(C(C)C)cc(C(C)C)c1", "fluorescence, % of fluorescein control": "0.081% (inactive)"}, {"smiles": "COc1ccc2cc(CCC(C)=O)ccc2c1", "fluorescence, % of fluorescein control": "-0.0938% [at 18.6 µM] (inactive)"}, {"smiles": "C[n+]1ccccc1/C=N/O", "fluorescence, % of fluorescein control": "0.0162% [at 18.6 µM] (inactive)"}, {"smiles": "CC(=O)OCC(=O)[C@@]1(O)CC[C@H]2[C@@H]3CCC4=CC(=O)C=C[C@]4(C)[C@H]3[C@@H](O)C[C@@]21C", "fluorescence, % of fluorescein control": "0.0254% [at 46 µM] (inactive)"}, {"smiles": "C=CCON/C(CCC)=C1\\C(=O)CC(C)(C)C(C(=O)OC)=C1O", "fluorescence, % of fluorescein control": "-0.0181% (inactive)"}, {"smiles": "Cc1ccc(OC(=O)CC(C)C)cc1", "fluorescence, % of fluorescein control": "0.0488% (inactive)"}, {"smiles": "CN(C)c1cc(NC(=O)CNC(C)(C)C)c(O)c2c1C[C@H]1C[C@H]3[C@H](N(C)C)C(=O)C(C(N)=O)=C(O)[C@@]3(O)C(=O)C1=C2O", "fluorescence, % of fluorescein control": "0.116% [at 46 µM] (inactive)"}, {"smiles": "O=C(O)Cc1ccccc1Oc1ccc(Cl)cc1Cl", "fluorescence, % of fluorescein control": "0.04% [at 46 µM] (inactive)"}]}]}
